In PubChem BioAssay (Tox21):
Inconclusive results are not listed. Entries that show only a call come without a potency. The source made the active and inactive calls. Unless noted, the call rests on the fitted dose curve.

Columns and labels:
[1] = Nuclear factor erythroid 2-related factor 2/antioxidant responsive element (Nrf2/ARE) small molecule agonists: qHTS cell viability counter screen in human keratinocytes (AID 1919968; active means well fitted curve in the direction sought with a large enough effect in the repeat runs; an effect the other way counts as inactive or inconclusive; further: nearly all actives have a fitted effect of over 55% in size)
Procedure, shortened: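 Measured as CellTiter-Fluor fluorescence, this readout tracks cytotoxicity in the same wells as the ARE-luciferase screen. HaCaT reporter cells (1,500/well) received compounds after a 5 h pre-incubation and were exposed for 23 h.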

[2] = Nuclear factor erythroid 2-related factor 2/antioxidant responsive element (Nrf2/ARE) small molecule agonists: luciferase reporter gene qHTS assay in human keratinocytes (AID 1919969); further: nearly all actives have a fitted effect of over 35% in size
[3] = target: Gonadotropin-releasing hormone receptor (Homo sapiens) (UniProt P30968); assay: Human gonadotropin-releasing hormone receptor (GnRHR) small molecule agonists, calcium flux assay in GnRHR-HEK293 cells (AID 1920063); further: nearly all actives have a fitted effect of over 35% in size; further: potency means the concentration at half of the fitted maximal effect
Sequence of Gonadotropin-releasing hormone receptor (Homo sapiens) (P30968 whole entry, looked up): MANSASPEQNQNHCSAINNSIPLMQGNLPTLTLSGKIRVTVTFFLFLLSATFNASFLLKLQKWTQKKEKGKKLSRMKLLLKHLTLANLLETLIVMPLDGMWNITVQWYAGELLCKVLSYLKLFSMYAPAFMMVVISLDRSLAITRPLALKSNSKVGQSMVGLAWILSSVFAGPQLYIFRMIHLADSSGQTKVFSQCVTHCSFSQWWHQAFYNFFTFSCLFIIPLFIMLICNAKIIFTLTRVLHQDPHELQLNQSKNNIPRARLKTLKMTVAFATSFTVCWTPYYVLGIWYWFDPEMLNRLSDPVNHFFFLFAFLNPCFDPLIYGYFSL
Procedure, shortened: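 Fluorescence kinetics (480 nm excitation, 540 nm emission; 3 min, 1 s steps) report calcium mobilisation in human GnRHR-HEK293 cells in agonist mode. Dye incubation: 1 h, 37 C.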

[4] = target: KiSS-1 receptor (Homo sapiens) (UniProt Q969F8); assay: Human kisspeptin (KISS1R) small molecule agonists, calcium flux assay in KISS1R-HEK293 cells (AID 1920064; active means well fitted curve in the direction sought with a large enough effect in the repeat runs; an effect the other way counts as inactive or inconclusive)
Sequence of KiSS-1 receptor (Homo sapiens) (Q969F8 whole entry, looked up): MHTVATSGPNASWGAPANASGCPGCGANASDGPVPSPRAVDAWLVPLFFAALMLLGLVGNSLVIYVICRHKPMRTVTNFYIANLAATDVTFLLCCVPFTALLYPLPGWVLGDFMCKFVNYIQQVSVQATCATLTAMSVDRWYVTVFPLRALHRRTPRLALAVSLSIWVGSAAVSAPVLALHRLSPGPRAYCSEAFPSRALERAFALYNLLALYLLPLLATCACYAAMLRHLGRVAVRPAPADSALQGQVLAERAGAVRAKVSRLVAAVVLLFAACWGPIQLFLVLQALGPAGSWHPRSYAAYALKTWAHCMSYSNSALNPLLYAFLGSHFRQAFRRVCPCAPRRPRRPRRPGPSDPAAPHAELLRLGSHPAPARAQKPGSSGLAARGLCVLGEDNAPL
Procedure, shortened: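 Measures KISS1R agonism through calcium-sensitive dye fluorescence in stably transfected HEK293 cells, read for 3 min after pin-tool compound delivery; 15-point titrations in triplicate.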

[5] = G protein-coupled receptor (GPCR) small molecule agonists, calcium flux assay: HEK293 wild type cell line counter screen (AID 1920065)
Procedure, shortened: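 Readout: fluorescence at 480 nm excitation/540 nm emission, sampled at 1 s intervals for 3 min. Cells had been cultured 18 h, then dye-loaded 1 h at 37 C before compound or ATP addition.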

[6] = p53 small molecule agonists, cell-based qHTS assay with human liver microsomes (AID 1963577)
Procedure, shortened: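 Cells carrying a p53-responsive bla reporter were rested 5 h (37 C, 5% CO2) before compound transfer. Human liver microsomes plus NADPH, 0.5 mg/mL final apiece, supplied metabolism during the 16 h 37 C exposure.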

[7] = p53 small molecule agonists, cell-based qHTS assay with rat liver microsomes (AID 1963578)
Procedure, shortened: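 Fluorescence from a beta-lactamase reporter under a p53 response element was measured after cells had been incubated 16 h at 37 C with test compound and rat liver microsomes plus NADPH (0.5 mg/mL final each).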

[8] = p53 small molecule agonists, cell-based qHTS assay with human liver microsomes: qHTS cell viability counter screen (AID 1963579); further: nearly all actives have a fitted effect of over 45% in size; further: potency means the concentration at half of the fitted maximal effect
Procedure, shortened: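 Seed p53RE-bla cells at 4,000 per well; incubate 5 h at 37 C; add compound, human liver microsomes and NADPH; incubate 16 h at 37 C; add CellTiter-Glo; after 30 min at room temperature, read luminescence.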

[9] = p53 small molecule agonists, cell-based qHTS assay with rat liver microsomes: qHTS cell viability counter screen (AID 1963580); further: nearly all actives have a fitted effect of over 45% in size
Procedure, shortened: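 In HCT-116 cells carrying a p53 response element-bla reporter, compounds were metabolically activated in situ by rat liver microsomes with NADPH over 16 h. Cell ATP content then served as the cytotoxicity measure.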

[10] = p53 small molecule agonists, cell-based qHTS assay: qHTS cell viability counter screen (AID 1963581); further: nearly all actives have a fitted effect of over 45% in size
Procedure, shortened: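 In the same plates used for the p53 bla reporter, HCT-116 cells given compounds for 16 h at 37 C received CellTiter-Glo; luminescence was recorded 30 min later at room temperature.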

[11] = target: 5-hydroxytryptamine receptor 2A (Homo sapiens) (UniProt P28223); assay: 5-hydroxytryptamine receptor 2A (HTR2A) small molecule antagonists, cell-based qHTS assay (AID 1963586); further: nearly all actives have a fitted effect of over 45% in size
Sequence of 5-hydroxytryptamine receptor 2A (Homo sapiens) (P28223 whole entry, looked up): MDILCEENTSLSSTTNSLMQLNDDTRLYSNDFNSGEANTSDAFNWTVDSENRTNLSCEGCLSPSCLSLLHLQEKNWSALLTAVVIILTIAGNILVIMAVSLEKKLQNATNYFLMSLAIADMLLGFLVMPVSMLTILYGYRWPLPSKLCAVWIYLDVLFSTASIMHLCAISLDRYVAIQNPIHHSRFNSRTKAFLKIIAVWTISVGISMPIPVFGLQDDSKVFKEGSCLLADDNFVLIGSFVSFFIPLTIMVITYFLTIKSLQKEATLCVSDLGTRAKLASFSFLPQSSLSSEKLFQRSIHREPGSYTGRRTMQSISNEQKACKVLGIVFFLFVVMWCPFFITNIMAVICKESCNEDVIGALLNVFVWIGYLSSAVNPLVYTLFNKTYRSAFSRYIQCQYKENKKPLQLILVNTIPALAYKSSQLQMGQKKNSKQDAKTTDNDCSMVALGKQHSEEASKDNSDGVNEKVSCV
Procedure, shortened: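 Antagonist-mode intracellular calcium assay: DOI (4 nM) added after 5 min compound pre-incubation at room temperature to dye-loaded HTR2A-CHO cells. Fluorescence followed for 3 min, sampled every second.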

[12] = target: 5-hydroxytryptamine receptor 2A (Homo sapiens) (UniProt P28223); assay: 5-hydroxytryptamine receptor 2A (HTR2A) small molecule agonists, cell-based qHTS assay (AID 1963587); further: nearly all actives have a fitted effect of over 30% in size
Procedure, shortened: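 HTR2A-CHO cells, plated 18 h at 37 C/5% CO2, dye-loaded 1 h at 37 C; compounds in DMSO added by pin tool (agonist mode). Intracellular calcium flux read as kinetic fluorescence on FDSS over 2 min at 1 s intervals.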

[13] = target: Muscarinic acetylcholine receptor M1 (Homo sapiens) (UniProt P11229); assay: Cholinergic receptor muscarinic 1 (CHRM1) small molecule agonists, cell-based qHTS assay (AID 1963589); further: nearly all actives have a fitted effect of over 35% in size
Sequence of Muscarinic acetylcholine receptor M1 (Homo sapiens) (P11229 whole entry, looked up): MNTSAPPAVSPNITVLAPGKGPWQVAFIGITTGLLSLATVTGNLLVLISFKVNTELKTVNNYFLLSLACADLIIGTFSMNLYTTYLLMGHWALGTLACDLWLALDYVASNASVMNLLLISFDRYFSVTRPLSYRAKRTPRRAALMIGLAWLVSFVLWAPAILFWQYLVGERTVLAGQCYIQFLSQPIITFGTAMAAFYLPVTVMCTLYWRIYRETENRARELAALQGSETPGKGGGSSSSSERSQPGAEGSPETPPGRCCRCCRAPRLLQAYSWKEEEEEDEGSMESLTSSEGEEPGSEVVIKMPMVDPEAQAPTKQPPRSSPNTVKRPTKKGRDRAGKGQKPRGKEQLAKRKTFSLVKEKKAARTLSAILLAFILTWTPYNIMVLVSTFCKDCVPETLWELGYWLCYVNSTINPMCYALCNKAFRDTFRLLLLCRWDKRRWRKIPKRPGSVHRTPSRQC
Procedure, shortened: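 Each compound was tested at 15 concentrations across three independent runs on dye-loaded CHO cells stably expressing human CHRM1, reading intracellular calcium fluorescence kinetically at 1 sec intervals.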

[14] = cAMP Responsive Elements (CRE) small molecule agonists, cell-based qHTS assay (AID 1963590)
Procedure, shortened: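 Cell line: CRE-bla HEK 293T; medium DMEM/10% dialyzed FBS/0.1 mM NEAA/1 mM pyruvate/25 mM HEPES; 3 h compound exposure; beta-lactamase FRET readout after 2 h substrate loading at RT.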

[15] = cAMP Responsive Elements (CRE) small molecule antagonists, cell-based qHTS assay (AID 1963591; active means well fitted inhibition curve with a large enough effect in the signal ratio in the repeat runs, not every such curve was filed as active; the % refers to the signal ratio)
Procedure, shortened: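 Inhibition of NKH477-driven (0.25 uM final) CRE-beta-lactamase signal in HEK293T cells, 3 h compound exposure at 37 °C, detected by FRET substrate fluorescence.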

[16] = target: Beta-2 adrenergic receptor (Homo sapiens) (UniProt P07550); assay: Adrenergic beta2 receptor (ADRB2) small molecule agonists, cell-based qHTS assay (AID 1963593); further: potency means the concentration at half of the fitted maximal effect
Sequence of Beta-2 adrenergic receptor (Homo sapiens) (P07550 whole entry, looked up): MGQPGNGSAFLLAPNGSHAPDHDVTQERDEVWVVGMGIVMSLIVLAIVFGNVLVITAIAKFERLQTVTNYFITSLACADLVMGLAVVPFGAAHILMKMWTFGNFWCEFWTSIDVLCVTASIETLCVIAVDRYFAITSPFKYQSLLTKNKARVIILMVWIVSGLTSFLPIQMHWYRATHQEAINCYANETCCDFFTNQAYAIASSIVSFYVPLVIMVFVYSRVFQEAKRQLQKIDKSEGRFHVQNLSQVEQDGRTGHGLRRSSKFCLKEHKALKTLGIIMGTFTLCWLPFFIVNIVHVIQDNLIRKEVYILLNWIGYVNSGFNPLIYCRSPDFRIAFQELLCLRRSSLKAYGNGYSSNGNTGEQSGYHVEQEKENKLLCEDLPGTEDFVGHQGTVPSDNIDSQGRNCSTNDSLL
Procedure, shortened: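 CHO cells stably over-expressing ADRB2 were plated overnight at 37C, then dosed with compounds plus a stimulation mix containing 100uM IBMX and 25uM Ro-20-1724 for 0.5hr at room temperature. cAMP was measured by HTRF competition, 1hr.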

[17] = target: D(2) dopamine receptor (Homo sapiens) (UniProt P14416); assay: Dopamine D2 receptor (DRD2) small molecule agonists, cell-based qHTS assay (AID 1963594); further: nearly all actives have a fitted effect of over 35% in size; further: potency means the concentration at half of the fitted maximal effect
Sequence of D(2) dopamine receptor (Homo sapiens) (P14416 whole entry, looked up): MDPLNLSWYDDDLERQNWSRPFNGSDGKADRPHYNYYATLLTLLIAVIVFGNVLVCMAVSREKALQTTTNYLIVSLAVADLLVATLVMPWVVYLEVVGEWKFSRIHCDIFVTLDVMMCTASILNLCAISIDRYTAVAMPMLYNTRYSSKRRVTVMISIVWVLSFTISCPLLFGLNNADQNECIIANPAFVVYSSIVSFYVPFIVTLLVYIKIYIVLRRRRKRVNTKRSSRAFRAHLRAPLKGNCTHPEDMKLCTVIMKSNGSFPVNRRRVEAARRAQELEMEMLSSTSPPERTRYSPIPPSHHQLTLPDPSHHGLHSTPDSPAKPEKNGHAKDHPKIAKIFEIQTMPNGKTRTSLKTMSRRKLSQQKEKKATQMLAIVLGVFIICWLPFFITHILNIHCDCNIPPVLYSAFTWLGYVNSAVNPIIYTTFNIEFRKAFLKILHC
Procedure, shortened: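 HEK293 cells stably expressing DRD2 were cultured 24 h at 37 C, then given Ro20-1724 (0.1 mM final) and compounds for 10 min at room temperature. NKH477 (200nM) was then added for 30 min. cAMP was read by HTRF.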

[18] = target: D(2) dopamine receptor (Homo sapiens) (UniProt P14416); assay: Dopamine D2 receptor (DRD2) small molecule antagonists, cell-based qHTS assay (AID 1963595; active means well fitted inhibition curve with a large enough effect in the signal ratio in the repeat runs, with a control signal flat; the % refers to the signal ratio; further: potency means the concentration at half of the fitted maximal effect)
Procedure, shortened: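 HEK293 cells stably expressing DRD2, preincubated with 0.1 mM Ro20-1724 and compounds 10 min, were stimulated with 200 nM NKH477 plus 12 nM quinpirole for 30 min at room temperature; cAMP measured by HTRF (665/620 nm).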

[19] = target: Muscarinic acetylcholine receptor M1 (Homo sapiens) (UniProt P11229); assay: Cholinergic receptor muscarinic 1 (CHRM1) small molecule antagonists, cell-based qHTS assay (AID 1963588); further: nearly all actives have a fitted effect of over 40% in size
Procedure, shortened: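 CHRM1-CHO calcium-flux assay, antagonist mode. Cells were seeded 18 h, dye-loaded 1 h at 37 C and given compound for 5 min at RT, then acetylcholine was added at 50nM. FDSS fluorescence was read 3 min; 15 concentrations, three runs.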

[20] = target: Beta-2 adrenergic receptor (Homo sapiens) (UniProt P07550); assay: Adrenergic beta2 receptor (ADRB2) small molecule antagonists, cell-based qHTS assay (AID 1963592); further: series mostly up to about 92 µM; nearly all actives have a fitted effect of over 50% in size
Procedure, shortened: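 Cells (CHO, stable ADRB2 overexpression) incubated 18-20hr at 37C; compounds added from DMSO; agonist mix (1nM isoproterenol, 100uM IBMX, 25uM Ro-20-1724) added; 0.5hr RT; d2-cAMP and anti-cAMP-cryptate added; 1hr RT; 665/615 nm read.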

Row | Structure (SMILES) | Potency [1] | Potency [2] | Potency [3] | outcome [4] | outcome [5] | Potency [6] | Potency [7] | Potency [8] | Potency [9] | Potency [10] | Potency [11] | Potency [12] | Potency [13] | Potency [14] | Potency [15] | Potency [16] | Potency [17] | Potency [18] | Potency [19] | Potency [20]
1 | Cc1ccccc1C#N | inactive | inactive | inactive | inactive | inactive | inactive | inactive | inactive | inactive | inactive | inactive | inactive | inactive | inactive | inactive | inactive | inactive | inactive | – | –
2 | O=C(O)CCCc1ccccc1 | inactive | inactive | inactive | inactive | inactive | inactive | inactive | inactive | inactive | – | inactive | inactive | inactive | inactive | inactive | – | inactive | inactive | inactive | inactive
3 | COC(=O)c1ccccc1Cl | inactive | inactive | inactive | inactive | inactive | inactive | inactive | inactive | inactive | – | inactive | inactive | inactive | inactive | inactive | – | inactive | inactive | inactive | inactive
4 | Cc1ccc(C(=O)Oc2ccc(C(O)CNC(C)(C)C)cc2OC(=O)c2ccc(C)cc2)cc1 (centres undefined) | inactive | inactive | 53.5 nM (active) | inactive | inactive | inactive | inactive | 397 nM (active) | inactive | inactive | – | – | – | – | – | 84.1 nM (active) | inactive | 841 nM (active) | inactive | –
5 | Cc1oc(=O)oc1COC(=O)[C@@H]1N2C(=O)[C@@H](NC(=O)[C@H](N)c3ccccc3)[C@H]2SC1(C)C | inactive | inactive | inactive | inactive | inactive | inactive | inactive | inactive | inactive | – | inactive | inactive | inactive | inactive | inactive | – | inactive | inactive | inactive | inactive
6 | CCCCCCCCCCCC(C)=O | inactive | inactive | inactive | inactive | inactive | inactive | inactive | inactive | inactive | – | inactive | inactive | inactive | inactive | inactive | inactive | inactive | inactive | inactive | inactive
7 | O=C1C=CCCC1 | inactive | inactive | inactive | inactive | inactive | inactive | inactive | inactive | inactive | – | inactive | inactive | inactive | inactive | inactive | – | inactive | inactive | inactive | inactive
8 | C[C@H]1C[C@H]2[C@@H]3CCC4=CC(=O)C=C[C@]4(C)[C@@]3(F)[C@@H](O)C[C@]2(C)[C@@]1(O)C(=O)COP(=O)(O)O | inactive | inactive | inactive | inactive | inactive | inactive | inactive | inactive | inactive | inactive | – | – | – | inactive | inactive | inactive | – | inactive | – | inactive
9 | O=C1CCCCCCCCCCCCCC1 | inactive | inactive | inactive | inactive | inactive | inactive | inactive | inactive | inactive | – | inactive | inactive | inactive | inactive | inactive | inactive | inactive | inactive | inactive | inactive
10 | CO[Si](CCCn1c(=O)n(CCC[Si](OC)(OC)OC)c(=O)n(CCC[Si](OC)(OC)OC)c1=O)(OC)OC | inactive | inactive | inactive | inactive | inactive | inactive | inactive | inactive | inactive | – | inactive | inactive | inactive | inactive | inactive | inactive | inactive | inactive | inactive | inactive
11 | COc1ccc2c(c1)c(CC(=O)OCC(=O)O)c(C)n2C(=O)c1ccc(Cl)cc1 | inactive | inactive | inactive | inactive | inactive | inactive | inactive | inactive | inactive | inactive | – | – | – | – | – | – | – | inactive | – | inactive
12 | CCCCCCCCCCCC[N+](C)(C)CC(=O)[O-] | inactive | inactive | inactive | inactive | inactive | inactive | inactive | inactive | inactive | inactive | – | – | inactive | inactive | – | inactive | inactive | inactive | inactive | inactive
13 | Nc1nc2c(ncn2COC(CO)CO)c(=O)[nH]1 | inactive | inactive | inactive | inactive | inactive | inactive | inactive | inactive | inactive | inactive | – | – | – | inactive | inactive | inactive | 1.14 µM (active) | inactive | – | inactive
14 | C1CCN(CN2CCCCC2)CC1 | inactive | inactive | inactive | inactive | inactive | inactive | inactive | inactive | inactive | – | inactive | inactive | inactive | inactive | inactive | inactive | – | inactive | inactive | inactive
